The results in this text go back to ChEMBL document CHEMBL3433997, “St. Jude Leishmania screening dataset” (2016).

In general, inhibition refers to the relative decrease from the control value, in per cent.

Where “and” joins values, the source holds several entries; their conditions need not be identical. Equal values may be shown once.

Assay type in all cases: functional
For test [1], the target named is Solute carrier family 2, facilitated glucose transporter member 1 (Homo sapiens) (UniProt P11166). As to the kind of experiment: ST_JUDE_LEISH: Cytotoxicity at 2uM final concentration against transgenic Leishmania Mexicana promastigotes LmGLUT1 that are glucose transport deficient and complemented with the human glucose transporter GLUT1. Activity is measured by DNA content using SYBR green in vitro.
Solute carrier family 2, facilitated glucose transporter member 1 (Homo sapiens), sequence (P11166 whole entry): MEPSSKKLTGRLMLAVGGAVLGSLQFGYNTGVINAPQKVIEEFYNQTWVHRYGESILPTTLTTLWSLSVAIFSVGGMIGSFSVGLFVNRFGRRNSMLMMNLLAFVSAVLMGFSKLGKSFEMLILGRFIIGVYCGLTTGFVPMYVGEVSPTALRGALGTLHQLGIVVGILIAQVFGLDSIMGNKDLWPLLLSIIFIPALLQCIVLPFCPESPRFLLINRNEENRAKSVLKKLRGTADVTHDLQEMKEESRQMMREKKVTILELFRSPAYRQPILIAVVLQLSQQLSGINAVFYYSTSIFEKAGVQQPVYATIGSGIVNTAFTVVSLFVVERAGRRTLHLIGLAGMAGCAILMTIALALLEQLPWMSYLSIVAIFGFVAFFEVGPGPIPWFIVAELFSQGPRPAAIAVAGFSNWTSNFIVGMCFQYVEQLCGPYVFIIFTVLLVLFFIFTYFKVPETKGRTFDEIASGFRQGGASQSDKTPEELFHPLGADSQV

In test [2] the target is Hexose transporter 1 (Plasmodium falciparum) (UniProt O97467). As to the kind of experiment: ST_JUDE_LEISH: Cytotoxicity at 2uM final concentration against transgenic Leishmania Mexicana promastigotes LmPfHT that are glucose transport deficient and complemented with the Plasmodium falciparum hexose transporter. Activity is measured by DNA content using SYBR green in vitro.

In test [3] the target is Glucose transporter (Leishmania mexicana) (UniProt O61059). Put plainly: ST_JUDE_LEISH: Cytotoxicity at 2uM final concentration against transgenic Leishmania Mexicana promastigotes LmGT2 that are glucose transport deficient and complemented with the L. Mexicana glucose transporter 2. Activity is measured by DNA content using SYBR green in vitro.

Take `COc1cc2nc(-c3ccccc3)nc(N3CCN(C(=O)c4ccco4)CC3)c2cc1OC`: the values for the inhibition in test [1], in test [2] and in test [3] were 13.7%, 8.22% and 7.06%, respectively.

Turning to `O=C(Cc1ccccc1)NC(CCN1CCC(N(C2CC2)S(=O)(=O)c2cccc(C(F)(F)F)c2)CC1)c1ccc(Cl)c(Cl)c1` (stereo not given), the inhibition came out at 5.55% in test [1], 3.86% in test [2] and 3.73% in test [3].

On to `CCN(CC1CCN(CC2(O)CCOCC2)CC1)c1cc(C)nc(Nc2ccc(Cl)cc2)n1`, for which the results for the inhibition in test [1], in test [2] and in test [3] were -1.01%, 0.27% and -0.02%, respectively.

Consider `O=C(Nc1ccc(S(=O)(=O)NCCCN2CCOCC2)cc1)c1cc(-c2ccccc2)[nH]n1`, for which the figures for the inhibition in test [1], in test [2] and in test [3] were 1.2%, 1.66% and 5.52%, respectively.

On to `Cc1cccc2nc(-c3ccc(-c4cccc(NC(=O)C(C)CN5CCN(C)CC5)c4)cc3)[nH]c12` (stereo not given), for which the results for the inhibition in test [1], in test [2] and in test [3] were 3.33%, 0.81% and 5.85%, respectively.

For `Cc1c(NCCCNCc2cc(Cl)cc(Cl)c2Cl)[nH]c2ccccc2c1=O`, the inhibition in test [1] was 10.6%; in test [2], 9.36%; in test [3], 8.22%.

As for `O=C(NCC1CC1)C1CCN(C(c2ccccc2)c2ccc(Cl)c(Cl)c2)CC1` (stereo not given), the inhibition was -0.49% in test [1], 1.49% in test [2] and 0.06% in test [3].

Take `NS(=O)(=O)c1cccc(-c2ccc3ncc(N4CCOCC4)nc3c2)c1`: the values for the inhibition in test [1], in test [2] and in test [3] were 1.24%, 2.84% and -0.09%, respectively.

With `CN1CCC(NCCS(=O)(=O)c2cccc(Nc3ccc(-c4cccc(F)c4)cn3)c2)CC1`, the inhibition in test [1] is 0.4%; in test [2], 0.91%; in test [3], -0.71%.

Turning to `COc1ccc(NC(=O)CSc2nc(-c3ccccc3Cl)ns2)cc1OC`, the inhibition in test [1] is -0.51%; in test [2] it was -0.5%; in test [3], 2.58%.

In the case of `CC(=O)Nc1ccc(CN(Cc2cccc(OC(C)(C)C)c2)Cc2ccc3c(c2)OCCO3)cc1`, the inhibition in test [1] was 4.55%; in test [2], 2.67%; in test [3], 6.39%.

With `O=C(Nc1ccc(Cl)cc1)Nc1ccc(-c2cccc(-c3nc4cc(F)ccc4[nH]3)c2)cc1`, the inhibition came to 2.83% in test [1], 4.68% in test [2] and 3.09% in test [3].

Regarding `COc1cccc(NC(=O)Nc2ccc(Nc3nc(C)cc(N(C)C)n3)cc2)c1`, the values for the inhibition in test [1], in test [2] and in test [3] were 2.46%, 1.22% and -4.92%, respectively.

As for `O=C(Nc1cccc(-c2ccc(CN3CCCC3)cc2)c1)c1ccc(Cl)cc1`, the inhibition in test [1] was determined as 3.03%; in test [2], 1.53%; in test [3] it was 1.42%.

Take `O=C(Nc1ccc(OC2CCN(CC3CC3)CC2)c(Cl)c1)c1ccc2ncccc2c1`: the values for the inhibition in test [1], in test [2] and in test [3] were 8.41%, 9.49% and 7.58%, respectively.

On to `COc1ccc2nccc(NC(=O)C3(O)CCC(NCc4ccc5c(c4)NCCS5)CC3)c2n1` (stereo not given), for which the inhibition in test [1] is 15%; in test [2] it was 22.5%; in test [3], 7.11%.

In the case of `O=C(NCC1Cc2cc(Oc3ccccc3)ccc2O1)c1ccc([N+](=O)[O-])o1` (stereo not given), the inhibition in test [1] amounted to 7.98%; in test [2] it was 10.4%; in test [3], 3.24%.

`COc1ccc(NC(=O)/C=C/c2ccccc2Cl)cc1OCCN1CCN(c2ccncc2)CC1`: the inhibition is 1.29% in test [1], -0.96% in test [2] and -1.49% in test [3].

For the compound `Clc1cccc(Nc2ccc3c(N4CCCCC4)ncnc3n2)c1`, the results for the inhibition in test [1], in test [2] and in test [3] were 12%, 10.8% and 4.28%, respectively.

On to `O=C(Nc1ccc2c(c1)CCC2)c1ccc(N2CCN(c3ccncc3)CC2)cc1`, for which the inhibition in test [1] came to 68.7%; in test [2], 29.6%; in test [3], 68.3%.

In the case of `OC1(Cc2ccccc2)CCN(Cc2cccc(-c3c[nH]c4nc(NC5CCCC5)ncc34)c2)CC1`, the inhibition in test [1] was found to be 9.83%; in test [2], 8.36%; in test [3], 6.99%.

`Cc1cccc2nc(-c3ccc(-c4ccc(NC(=O)Nc5ccsc5)cc4)cc3)[nH]c12`: the inhibition is 0.7% in test [1], -0.26% in test [2] and -0.35% in test [3].

Regarding `Fc1ccc2[nH]c(-c3ccc(-c4ccc(CNCc5ccccc5)cc4)cc3)nc2c1`, the results for the inhibition in test [1], in test [2] and in test [3] were 12.6%, 8.67% and 6.7%, respectively.

With `O=C(c1cc2ccccc2o1)N1CCc2cc3nccc(N4CCN5CCC[C@H]5C4)c3cc21`, the inhibition is 3.95% in test [1], 4.36% in test [2] and 6.35% in test [3].

For `COc1ccccc1-c1csc(C(=O)NCC2CCN(Cc3ccc(C(C)C)cc3)C2)c1` (stereo not given), the values for the inhibition in test [1], in test [2] and in test [3] were -1.65%, -2.5% and -1.65%, respectively.

Consider `O=C(NC1CCCCN(Cc2ccccc2O)C1)c1ccc(-c2ccccc2)cc1` (stereo not given), for which the inhibition was 2.73% in test [1], 2.62% in test [2] and 2.4% in test [3].

For `CC1CN(CC(O)Cn2c3ccc(Br)cc3c3cc(Br)ccc32)CC(C)O1` (stereo not given), the inhibition in test [1] is 2.95%; in test [2], 2.45%; in test [3], 3.29%.

On to `CCNc1cc(C(=O)N[C@@H](Cc2ccccc2)[C@H](O)CN[C@@H](C)c2ccccc2)cc(N2CCCC2=O)c1`, for which the inhibition in test [1] came to 1.35%; in test [2] it was 0.55%; in test [3], 1.24%.

`CCC(CC(NCCCCNC(=O)c1ccc(NC(=O)c2ccc(Cl)cc2)cc1)c1ccccc1)c1ccccc1OC` (stereo not given): the inhibition is 1.72% and 1.8% in test [1]; 1.83% and 1.71% in test [2]; 1.46% and -1.08% in test [3].

In the case of `Cc1cc(=O)[nH]c(-n2nc(C)cc2NC(=O)C(c2ccccc2)c2ccccc2)n1`, the inhibition worked out at 20.5% in test [1], 29.6% in test [2] and 6.5% in test [3].

Regarding `CCCCN(CCCC)/C(=N/c1cccc(Cl)c1Cl)Nc1ccc(C#N)cc1O`, the inhibition in test [1] is 3.21%; in test [2], 2.13%; in test [3], -4.06%.

For the compound `COc1cc(-c2nc(-c3ccc(C(=O)c4ccc(F)cc4)cc3)c(-c3ccccc3)[nH]2)cc(OC)c1O`, the inhibition in test [1] was 3.28%; in test [2] it was -0.56%; in test [3] it was 0.05%.

As for `Cc1cccc2nc(-c3cccc(-c4cccc(CNCCc5ccncc5)c4)c3)[nH]c12`, the figures for the inhibition in test [1], in test [2] and in test [3] were -1.47%, 1.2% and -1.48%, respectively.

On to `Cc1cc(NCCC(=O)NCc2cccc(F)c2)nc(Nc2ccccc2)n1`, for which the inhibition in test [1] is 8.44%; in test [2], 7.08%; in test [3] it was -6.28%.

Regarding `CCc1ccc(C2CCN(CCCCNC(=O)c3ccc(NC(=O)c4ccc(Cl)cc4)cc3)CC2)c(OC)c1`, the figures for the inhibition in test [1], in test [2] and in test [3] were 9.49%, 2.21% and 1.66%, respectively.
